TrxR1 substrate = rat thioredoxin reductase 1 substrate activity; actives 0.01% (n = 390,000); Potency, µM (titrated, usually from 114 µM); purified TrxR1 substrate turnover, NADPH consumption readout; O89049; also: nearly all actives have a fitted effect of over 50% in size
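Rat TrxR1, dispensed at 90 nM, was prereduced with 400 uM NADPH (final) for 5 min at ~22 deg C, then incubated with compound 15 min before 400 uM selenite. A first-read NADPH fluorescence drop versus no-compound background flagged substrates.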
RGS4 inhibitor = human RGS4 inhibition; P49798; Transcreener GDP fluorescence polarization, RGS4-accelerated GTP hydrolysis; Potency, µM (top dose mostly 114 µM), actives largely listed as inhibitors; actives 0.039% (n = 390,000); AID 504845; also: nearly all actives have a fitted effect of over 75% in size
Target sequence (P49798 whole entry, looked up): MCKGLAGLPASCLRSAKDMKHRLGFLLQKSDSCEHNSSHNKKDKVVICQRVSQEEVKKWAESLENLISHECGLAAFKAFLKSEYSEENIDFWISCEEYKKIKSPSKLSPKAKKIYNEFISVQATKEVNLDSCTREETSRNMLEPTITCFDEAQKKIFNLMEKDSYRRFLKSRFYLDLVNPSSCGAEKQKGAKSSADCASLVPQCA
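MLSMR compounds (23 nl, pin-transferred) preincubated 10 min at room temperature with a 500nM (2x) first reagent, then RGS4 at 900nM (2x) plus Transcreener GDP mix added; fluorescence polarization (620/688 nm) read before and after 90 min at 30 °C.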
Eya2 inh = Eya2 (human) phosphatase inhibition. Potency, µM (doses to about 76.9 µM), usual class: inhibitors. AID 488837. actives 0.006% (n = 330,000). recombinant Eya2, OMFP fluorescence dephosphorylation (OMFP is methylfluorescein phosphate). O00167
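Eya2 protein (added as 0.2 uM solution) was preincubated with compound for 10 min at ambient temperature in 50 mM HEPES pH 7.5, 50 mM NaCl, 5 uM MgCl2, 0.05% BSA, 1 mM DTT. OMFP (added at 50 uM) then reacted 10 min; fluorescence read at 485/525 nm.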
rTrxR1 inhibitor = blocks rat thioredoxin reductase 1 | O89049 | recombinant rTrxR1, NADPH fluorescence consumption, selenite substrate | Potency, µM (titrated, usually from 114 µM), actives largely listed as inhibitors | actives 1% (n = 390,000) | AID 588453; also: nearly all actives have a fitted effect of over 65% in size
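Rat TrxR1 (90 nM in the dispensed reagent) was pre-reduced with 400 uM NADPH for 5 min at room temperature, then incubated with compound for 15 min. After 400 uM selenite was added, NADPH fluorescence (Ex 340/Em 450 nm) was followed for 8 min.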
IDH1 R132H inh = human IDH1 R132H inhibition | actives 0.093% (n = 390,000) | O75874 | Potency, µM (doses to about 76.6 µM), usual class: inhibitors | IDH1-R132H enzyme, NADPH consumption, diaphorase/resazurin fluorescence; also: nearly all actives have a fitted effect of over 65% in size
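IDH1-R132H (0.5 ug/mL) preincubated 30 min with compound, then NADPH (0.016 mM) and alpha-KG (2 mM) added; 80 min at RT, pH 7.5. Remaining NADPH coupled via diaphorase/resazurin to fluorescence (540/590 nm); concentration-response curves normalized to no-enzyme control.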
Numbers stand for hits; n = inactive; u = inconclusive; x = no result shown; ! = not active in a repeat; [ ] = remark or other dose. Sampled rows, rich in hits. Any-hit rate of the full collection: about 1.1%. Calls follow the shape of the dose curve; as a rule, active = well fitted curve in the direction sought with a large enough effect; inconclusive = small, poorly fitted or top-dose-only effect, or another doubt; inactive = no such curve, though single readings can be large; an effect the other way counts as inactive or inconclusive.

SMILES | TrxR1 substrate | RGS4 inhibitor | Eya2 inh | rTrxR1 inhibitor | IDH1 R132H inh
CCN(CC)/[N+]([O-])=N/Oc1ccc([N+](=O)[O-])cc1[N+](=O)[O-] | n | x | x | 14µM | x
Cc1cc(C)nc(SCC(N)=O)n1 | n | n | n | n | n
CCN(CC)C(=O)N1CCN(/[N+]([O-])=N/Oc2ccc([N+](=O)[O-])cc2[N+](=O)[O-])CC1 | n | x | x | 22µM | x
CC(=O)Nc1ccc(NC(=O)CCn2c(=S)oc3ccccc32)cc1 | n | n | n | n | n
O=C(CCS(=O)(=O)c1nc(-c2cccs2)cc(C(F)(F)F)n1)Nc1cc(Br)ccc1O | n | u | x | 14µM | n
CC(C)c1ccc(S(=O)(=O)/N=C2/C=C(Sc3ncn[nH]3)C(=O)c3ccccc32)cc1 | 14µM | u | n | u | n
O=C1C2C3C=CC(C3=C3CCCCC3)C2C(=O)N1c1ccccc1 (stereo unspecified) | n | n | u | 20µM | n
CCOC(=O)/C=C1\CN(Cc2cc(OC)c(OC)c(OC)c2)S(=O)(=O)c2ccccc21 | n | n | n | n | n
O=C(N/N=C/c1ccc(N2CCCCC2)o1)c1ccccc1[N+](=O)[O-] | n | u | n | 10µM | n
N#CC1=C(N)N(c2ccc(Cl)c(Cl)c2)C(=O)C1 | n | n | n | n | n
CNC(=O)c1c(C)[nH]c(=S)c(C#N)c1-c1ccco1 | n | u | n | 13µM | n
COc1ccc(N2CCN(CC(O)COc3ccc(C(C)(C)C)cc3)CC2)cc1 (stereo unspecified) | n | n | x | n | n
CC1(C)CC2(CC(c3ccc(F)cc3)c3ccc(O)cc3O2)NC(=S)N1 (stereo unspecified) | n | n | n | n | n
COc1cc([C@@H]2[C@H]3CNCC=C3C(C#N)=C(N)C2(C#N)C#N)ccc1OC(C)C | n | n | n | n | u
Cc1cccc(C(=O)NC(=S)Nc2ccc(N3CCOCC3)cc2)c1 | n | n | n | 32µM | n
CC(c1ccccc1)N1CCN(C(=O)CCl)CC1 (stereo unspecified) | n | n | n | 16µM | n
COc1cc(C2(c3ccc(O)c(OC)c3)C(=O)N(C)c3ccc(Br)cc32)ccc1O | n | n | x | n | n
CC1CCCCC1NC(=O)COC(=O)c1c2c(nc3ccccc13)/C(=C\c1ccco1)CC2 (stereo unspecified) | n | u | x | 14µM | n
CCCCC(=O)NC(c1ccccc1Cl)c1ccc2cccnc2c1O (stereo unspecified) | n | n | n | n | n
CCc1c(C2(O)CCCCC2)[nH]c2ccc(C(=O)OC)cc12 | n | n | x | n | n
COc1cc(C2c3c(n[nH]c3C)C(=O)N2c2ccc(C)cc2)ccc1O (stereo unspecified) | n | n | n | 32µM | n
O=C(CCNc1ccc(Cc2ccncc2)cc1)c1ccc([N+](=O)[O-])cc1 | n | u | n | 16µM | n
CCCN(CCC)C1CC(=O)N(Cc2ccccc2)C1=O (stereo unspecified) | n | n | n | 20µM | n
O=C(COC(=O)c1c2c(nc3ccccc13)/C(=C\c1ccco1)CC2)NC1CCCC1 | n | u | x | u | n
CCN(CC)c1ccc(C(=O)N/N=C/c2ccccc2OC(F)F)cc1 | n | n | n | n | n
SMILES | TrxR1 substrate | RGS4 inhibitor | Eya2 inh | rTrxR1 inhibitor | IDH1 R132H inh
CC1CCCC(C)N1C(=O)COC(=O)/C=C/c1ccco1 (stereo unspecified) | n | n | n | 50µM | n
COc1cccc(-n2c(SCC(=O)Nc3nnc(C)s3)nc3c([nH]c4ccccc43)c2=O)c1 | n | n | x | n | n
COC(=O)c1cc(NC(=S)NC(=O)c2ccccc2)ccc1N1CCOCC1 | n | n | n | 28µM | n
O=C(Cc1ccc([N+](=O)[O-])cc1)c1c(O)cc(O)cc1O | n | n | u | 3.5µM | n
Cc1ccc(C)n1CCN1CCN(C(=O)c2ccc(Cl)cc2)CC1 | n | n | u | n | n
Cc1cc(NC(=O)CCS(=O)(=O)c2nc(-c3ccccc3)cc(C(F)(F)F)n2)no1 | n | n | n | 18µM | n
O=C(Cc1cccs1)N/N=C/C=C/c1ccco1 | n | n | n | 45µM | n
O=C(COCc1cc(-c2cccs2)on1)NCc1ccc(F)cc1 | n | n | x | n | n

Assay outcomes: PubChem, National Center for Advancing Translational Sciences (NCATS)
